Reference: the supplement of paper PMC9262897, “Low-cost anti-mycobacterial drug discovery using engineered E. coli” (Nature Communications, 2022)
Where a name gives a salt, the structure may show the parent alone. ± gives the standard deviation of the averaged measurements.

Assays:
Assay in all cases: growth (OD600 after 10 h); higher = more growth (less inhibition)
[1] = system: E. coli TESEC Alr+ wild-type control; details: compound 0.1 mM; raw OD600 reference: median of DMSO wells 0.241, cell-free background 0.041
Method: (§1)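 TESEC Mtb Alr E. coli, or the Alr+ wild-type control, in 384-well plates with Prestwick library compounds at 0.1 mM and 1% DMSO, across arabinose induction levels of 1E3 to 1E7 nM. Growth is read as OD600 after 10 h at 37 °C in triplicate biological replicates.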

E. coli TESEC Mtb Alr [2] = details: compound 0.1 mM
Method: as §1

E. coli TESEC Mtb Asd = details: compound 0.1 mM
Method: (§2)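 TESEC E. coli strains in which the native enzyme is deleted and replaced by arabinose-inducible Mtb Asd, DapB, CysH or TrpD, each grown in its selective medium. Strains were screened against the Prestwick library at 0.1 mM and 1% DMSO in 384-well format at low and high arabinose induction. Growth is read as OD600 after 10 h in triplicate.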

E. coli TESEC Mtb DapB = details: compound 0.1 mM
Method: as §2

[3] = system: E. coli TESEC Alr+ wild-type control; details: compound 0.1 mM; raw OD600 reference: median of DMSO wells 0.49, cell-free background 0.052
Method: (§3)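 TESEC Mtb Alr E. coli (ΔaraC ΔtolC ΔentC Δalr ΔdadX, arabinose-inducible Mtb Alr) or the Alr+ wild-type control strain, grown in defined M9-fructose medium without D-alanine in 96-well plates with Prestwick library compounds at 0.1 mM and 1% DMSO. Low Alr induction is 0.1 µM arabinose and high induction is 10 mM arabinose.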

E. coli TESEC Mtb Alr [4] = details: compound 0.1 mM; remark: listed apart in the source
Method: as §3

[5] = arabinose 1000 nM, raw OD600 reference: median of DMSO wells 0.294, cell-free background 0.041
[6] = arabinose 10000 nM, raw OD600 reference: median of DMSO wells 0.264, cell-free background 0.041
[7] = arabinose 100000 nM, raw OD600 reference: median of DMSO wells 0.201, cell-free background 0.041
[8] = arabinose 1000000 nM, raw OD600 reference: median of DMSO wells 0.193, cell-free background 0.041
[9] = arabinose 10000000 nM, raw OD600 reference: median of DMSO wells 0.146, cell-free background 0.041
[10] = arabinose induction (level): High, raw OD600 reference: median of DMSO wells 0.331, cell-free background 0.041
[11] = arabinose induction (level): Low, raw OD600 reference: median of DMSO wells 0.417, cell-free background 0.041
[12] = arabinose induction (level): High, raw OD600 reference: median of DMSO wells […], cell-free background 0.041
[13] = arabinose induction (level): Low, raw OD600 reference: median of DMSO wells 0.227, cell-free background 0.041
[14] = arabinose 100 nM, raw OD600 reference: median of DMSO wells 0.413, cell-free background 0.052
[15] = arabinose 10000000 nM, raw OD600 reference: median of DMSO wells […], cell-free background 0.052

| SMILES | growth [1] | growth (E. coli TESEC Mtb Alr [2]; [5]) | growth (E. coli TESEC Mtb Alr [2]; [6]) | growth (E. coli TESEC Mtb Alr [2]; [7]) | growth (E. coli TESEC Mtb Alr [2]; [8]) | growth (E. coli TESEC Mtb Alr [2]; [9]) | growth (E. coli TESEC Mtb Asd; [10]) | growth (E. coli TESEC Mtb Asd; [11]) | growth (E. coli TESEC Mtb DapB; [12]) | growth (E. coli TESEC Mtb DapB; [13]) | growth [3] | growth (E. coli TESEC Mtb Alr [4]; [14]) | growth (E. coli TESEC Mtb Alr [4]; [15]) |
| --- | --- | --- | --- | --- | --- | --- | --- | --- | --- | --- | --- | --- | --- |
| Cc1c(Cl)cccc1Nc1ccccc1C(=O)O [Tolfenamic acid] | 0.0444 ± 0.0007 | 0.0448 ± 0.0007 | 0.0413 ± 0.0001 | 0.0477 ± 0.0013 | 0.0424 ± 0.00053 | 0.0598 ± 0.0014 | 0.0513 ± 0.0022 | 0.052 ± 0.004 | 0.0686 ± 0.0054 | 0.0876 ± 0.044 | 0.0743 ± 0.0023 | 0.0964 ± 0.065 | 0.0536 ± 0.0002 |
| Cn1nnc2c(C(N)=O)ncn2c1=O [Temozolomide] | 0.241 ± 0.006 | 0.289 ± 0.0045 | 0.248 ± 0.0082 | 0.208 ± 0.018 | 0.163 ± 0.0073 | 0.134 ± 0.0048 | 0.225 ± 0.0049 | 0.305 ± 0.022 | 0.194 ± 0.02 | 0.211 ± 0.0067 | 0.539 ± 0.076 | 0.423 ± 0.011 | 0.35 ± 0.01 |
| COCCCC/C(=N\OCCN)c1ccc(C(F)(F)F)cc1 [Fluvoxamine maleate] | 0.225 ± 0.0049 | 0.274 ± 0.0066 | 0.26 ± 0.013 | 0.214 ± 0.016 | 0.133 ± 0.0052 | 0.136 ± 0.0081 | 0.295 ± 0.079 | 0.231 ± 0.044 | 0.183 ± 0.014 | 0.229 ± 0.05 | 0.518 ± 0.051 | 0.416 ± 0.0072 | 0.319 ± 0.0054 |
| CCSc1ccc2c(c1)N(CCCN1CCN(C)CC1)c1ccccc1S2 [Thiethylperazine dimalate] | 0.0403 ± 0.00055 | 0.0413 ± 0.0013 | 0.0405 ± 0.0005 | 0.0425 ± 0.002 | 0.03993 ± 0.00021 | 0.0411 ± 0.00055 | 0.0483 ± 0.0004 | 0.0464 ± 0.0011 | 0.0474 ± 0.0002 | 0.04737 ± 0.00025 | 0.0499 ± 0.0032 | 0.0513 ± 0.00084 | 0.0544 ± 0.0021 |
| Clc1ccc(CSC(Cn2ccnc2)c2ccc(Cl)cc2Cl)cc1 (centres undefined) [Sulconazole nitrate] | 0.0579 ± 0.0028 | 0.0534 ± 0.0013 | 0.0668 ± 0.0017 | 0.0542 ± 0.00071 | 0.0669 ± 0.0011 | 0.0556 ± 0.0041 | 0.0615 ± 0.0029 | 0.0557 ± 0.0015 | 0.0605 ± 0.00098 | 0.0607 ± 0.0018 | 0.0607 ± 0.0028 | 0.0787 ± 0.039 | 0.0898 ± 0.0077 |
| CC(=O)N[C@@H](CC(C)C)C(=O)O [N-Acetyl-L-leucine] | 0.243 ± 0.013 | 0.292 ± 0.016 | 0.259 ± 0.004 | 0.219 ± 0.0097 | 0.192 ± 0.0042 | 0.134 ± 0.0046 | 0.378 ± 0.077 | 0.476 ± 0.0098 | 0.206 ± 0.0033 | 0.205 ± 0.0021 | 0.637 ± 0.023 | 0.41 ± 0.013 | 0.349 ± 0.0042 |
| Cc1c(NC(=O)c2cccnc2)c(=O)n(-c2ccccc2)n1C [Nifenazone] | 0.251 ± 0.0067 | 0.305 ± 0.0092 | 0.27 ± 0.0045 | 0.212 ± 0.024 | 0.183 ± 0.0036 | 0.1554 ± 0.001 | 0.309 ± 0.066 | 0.411 ± 0.1 | 0.192 ± 0.0073 | 0.262 ± 0.065 | 0.507 ± 0.062 | 0.413 ± 0.017 | 0.339 ± 0.011 |
| N=C(N)NS(=O)(=O)c1ccc(N)cc1 [Sulfaguanidine] | 0.249 ± 0.013 | 0.292 ± 0.029 | 0.26 ± 0.0047 | 0.227 ± 0.027 | 0.173 ± 0.0041 | 0.143 ± 0.0034 | 0.38 ± 0.028 | 0.383 ± 0.021 | 0.203 ± 0.0078 | 0.249 ± 0.032 | 0.431 ± 0.022 | 0.41 ± 0.016 | 0.383 ± 0.022 |
| C#C[C@]1(OC(C)=O)CC[C@H]2[C@@H]3CCC4=CC(=NO)CC[C@@H]4[C@H]3CC[C@@]21CC (mixture of isomers) [Norgestimate] | 0.134 ± 0.0062 | 0.123 ± 0.0052 | 0.0585 ± 0.0036 | 0.136 ± 0.0049 | 0.0563 ± 0.0053 | 0.111 ± 0.0098 | 0.0829 ± 0.015 | 0.0714 ± 0.019 | 0.126 ± 0.0075 | 0.0826 ± 0.025 | 0.185 ± 0.0039 | 0.263 ± 0.013 | 0.0794 ± 0.012 |
| C=C(CC)C(=O)c1ccc(OCC(=O)O)c(Cl)c1Cl [Ethacrynic acid] | 0.0566 ± 0.0011 | 0.242 ± 0.01 | 0.244 ± 0.0042 | 0.2 ± 0.005 | 0.171 ± 0.0037 | 0.144 ± 0.0087 | 0.171 ± 0.057 | 0.19 ± 0.074 | 0.18 ± 0.0058 | 0.181 ± 0.022 | 0.374 ± 0.014 | 0.376 ± 0.0052 | 0.374 ± 0.017 |
| NC(=O)N/N=C/c1ccc([N+](=O)[O-])o1 [Nitrofural] | 0.044 ± 0.00072 | 0.0426 ± 0.00078 | 0.04193 ± 0.00015 | 0.044 ± 0.0018 | 0.042 ± 0.00045 | 0.0427 ± 0.00084 | 0.0898 ± 0.0054 | 0.0756 ± 0.0054 | 0.11 ± 0.0086 | 0.145 ± 0.016 | 0.0529 ± 0.0016 | 0.0532 ± 0.0056 | 0.0522 ± 0.00076 |
| CC(C)NCC(O)c1ccc(NS(C)(=O)=O)cc1 (centres undefined) [Sotalol hydrochloride] | 0.163 ± 0.0095 | 0.206 ± 0.0064 | 0.254 ± 0.0096 | 0.173 ± 0.025 | 0.138 ± 0.0027 | 0.142 ± 0.0089 | 0.242 ± 0.084 | 0.377 ± 0.056 | 0.181 ± 0.016 | 0.221 ± 0.016 | 0.433 ± 0.0053 | 0.402 ± 0.012 | 0.359 ± 0.025 |
| CCn1nc(C(=O)O)c(=O)c2cc3c(cc21)OCO3 [Cinoxacin] | 0.0813 ± 0.0028 | 0.0736 ± 0.006 | 0.0622 ± 0.0033 | 0.089 ± 0.0035 | 0.108 ± 0.0017 | 0.139 ± 0.0015 | 0.335 ± 0.024 | 0.244 ± 0.035 | 0.211 ± 0.013 | 0.212 ± 0.0088 | 0.0852 ± 0.0034 | 0.0933 ± 0.016 | 0.0712 ± 0.0049 |
